Source: PubChem (National Center for Advancing Translational Sciences (NCATS))
Shown are actives, neighbours in structure and some others; about 8.9% of the full set was active somewhere.
IMPase Li inh: membrane-permeable IMPase blocker, potentiated with lithium | CHO-M1 cells, IP1 TR-FRET (IP-One), carbachol + lithium | Potency, µM (series often up to 59.4 µM), actives largely listed as inhibitors | 0.35% of 210,000 active;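 also: IP1 builds up when IMPase is blocked and the TR-FRET signal falls; nearly all actives have a fitted effect of over 50% in size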
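Lithium-sensitised IP1 accumulation assay; M1-expressing CHO cells treated 30 min at 37C with compound. Competitive antibody detection by time-resolved FRET followed a 10 min room-temperature lysis step.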
NPSR antag: antagonists of human neuropeptide S receptor cAMP signaling; Potency, µM (doses to about 38.3 µM), actives largely listed as inhibitors; CHO-NPSR cells, cAMP TR-FRET, antagonist mode; Q6W5P4; 1% of 220,000 active; also: nearly all actives have a fitted effect of over 50% in size
HPGD inh: blocks human HPGD enzyme activity. P15428. purified HPGD, NADH fluorescence kinetic, PGE2 substrate. Potency, µM, actives largely listed as inhibitors. 4.3% of 150,000 active; active = well fitted inhibition curve with a large enough effect, not every such curve was filed as active; inconclusive = small, poorly fitted or top-dose-only effect, or another doubt; inactive = no such curve, though single readings can be large or run the other way
Target sequence (P15428 whole entry, looked up): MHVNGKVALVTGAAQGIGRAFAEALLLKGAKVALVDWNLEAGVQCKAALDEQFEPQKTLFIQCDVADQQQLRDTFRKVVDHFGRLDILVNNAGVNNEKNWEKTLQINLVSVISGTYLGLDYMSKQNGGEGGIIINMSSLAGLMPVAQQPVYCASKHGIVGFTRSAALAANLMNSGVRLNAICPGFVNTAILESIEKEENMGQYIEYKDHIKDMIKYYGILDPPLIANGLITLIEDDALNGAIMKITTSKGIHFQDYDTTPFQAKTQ
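NADH formation kinetics: reaction with 30 uM PGE2 and 1 mM NAD+ (final), 20 nM enzyme, Tris-HCl pH 8 with Tween 20, after 15 min compound preincubation at room temperature. Fluorescence change, last versus first of five reads.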
ALOX12 inhib: 12-hLO (ALOX12) enzyme inhibition; P18054; purified 12-hLO, xylenol orange hydroperoxide absorbance; Potency, µM (series often up to 57.1 µM), hits mostly inhibitors; 0.12% of 150,000 active; AID 1452; also: nearly all actives have a fitted effect of over 55% in size
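Xylenol orange chromogenic assay: hydroperoxide from 12hLO oxidises Fe(II), giving red-shifted Fe(III)-XO absorbance. Conditions: 150 nM enzyme, 40 uM arachidonic acid, 25 mM Hepes pH 7.0, 0.01% Triton X-100, 30 min, room temperature.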
ALDH1A1 inh: blocks purified human ALDH1A1 activity | Purified ALDH1A1, NADH fluorescence, propionaldehyde substrate | Potency, µM (titrated, usually from 75.3 µM), hits mostly inhibitors | 7.3% of 220,000 active | AID 1030; active = well fitted inhibition curve with a large enough effect, not every such curve was filed as active; inconclusive = small, poorly fitted or top-dose-only effect, or another doubt; inactive = no such curve, though single readings can be large or run the other way
IMPase inh: IMPase inhibition in cells | 120,000 tested, under 10 active | P97697 | AID 901 | CHO-M1 cells, IP1 accumulation, HTRF TR-FRET ratio | inhibition (IP1 accumulation), % at 46.1 µM; active = well fitted curve in the direction sought with a large enough effect in the signal ratio, not every such curve was filed as active; inconclusive = small, poorly fitted or top-dose-only effect, or a change in a side signal; inactive = no such curve, though single readings can be large or run the other way; the % refers to the signal ratio;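 also: cells stimulated with carbachol in lithium chloride buffer; higher means more IMPase inhibition seen as more IP1 and lower FRET ratio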
Target sequence (P97697 whole entry, looked up): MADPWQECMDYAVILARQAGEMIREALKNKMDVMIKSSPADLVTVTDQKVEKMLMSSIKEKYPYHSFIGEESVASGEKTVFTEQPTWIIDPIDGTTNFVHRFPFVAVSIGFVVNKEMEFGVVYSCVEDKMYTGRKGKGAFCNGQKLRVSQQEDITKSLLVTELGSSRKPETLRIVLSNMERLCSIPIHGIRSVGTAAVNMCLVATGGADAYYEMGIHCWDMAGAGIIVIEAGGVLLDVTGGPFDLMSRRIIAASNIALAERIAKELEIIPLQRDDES
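CHO-M1 cells (CHO stably expressing M1 receptor), compound up to 46 uM final, stimulated with carbachol (50 uM as added) in buffer with 50mM LiCl, pH 7.4, 30 min at 37C. Cytosolic IP1 read by TR-FRET; AC50 from Hill fits.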
A number is an active result; n = inactive; u = inconclusive; x = not tested or not shown; [ ] = another dose, or the depositor's remark. Unless noted, calls follow the shape of the dose curve; as a rule, active = well fitted curve in the direction sought with a large enough effect; inconclusive = small, poorly fitted or top-dose-only effect, or another doubt; inactive = no such curve, though single readings can be large; an effect the other way counts as inactive or inconclusive.

SMILES | IMPase Li inh | NPSR antag | HPGD inh | ALOX12 inhib | ALDH1A1 inh | IMPase inh
O=C(CN1CCN(C(=O)N2CCOCC2)CC1)Nc1ccc(Br)cc1 | n | n | n | n | 17.8µM | n
COc1cccc(-c2nnc3sc(-c4ccco4)nn23)c1 | u | n[7.67 µM] | u | n | 28µM | n
COCCN(Cc1cc2cc(C)ccc2nc1Cl)C(=O)Nc1ccccc1C | n | n | n | n | n | n
CCOc1ccc2c(c1)c1nnc(SCC(=O)N3CCC(C)CC3)nc1n2C | n | n | 3.5µM | n | u | n
CCOc1ccc(-n2c(N)c(C(=O)NCc3cccnc3)sc2=S)cc1 | n | n | 35.5µM | n | u | n
CC(C(=O)Nc1ccccc1C(=O)N1CCCC1)n1nnc2ccccc21 (stereo unspecified) | n | n | n | n | n | n[1.84 µM]
O=C(O)C1CCC(=O)N(C2CCCCC2)C1c1ccccc1Cl (stereo unspecified) | x | n | x | x | n | x
COC(=O)c1ccc(SCC(=O)NC2CCCCC2)c([N+](=O)[O-])c1 | 11µM | n | n | n | u | u
O=C(Cc1cn2ccsc2n1)Nc1nc2c(s1)CN(Cc1ccccc1)CC2 | n | n | n | n | 10µM | n
CC1=C(C(=O)O)N2C(=O)[C@@H](NC(=O)[C@@H](N)C3=CCC=CC3)[C@@H]2SC1 | x | x | x | n | x | n
COc1ccc(CCNC(=O)C2CCN(S(C)(=O)=O)CC2)cc1 | n | n | n | n | 15.8µM | n
COc1ccc(C(C)=O)cc1COC(=O)CNC(=O)c1ccc(F)cc1 | n | n | u | n | u | x
CCOC(=O)c1c(C)cc(O)c(C)c1O | n | x | n | n | n | x
COc1ccc(C(C[N+](=O)[O-])c2c(-c3ccccc3)cc3ccccn23)cc1 (stereo unspecified) | n | n | 28µM | u | u | n
COc1ccc(OCC(=O)Nc2ccccc2Cl)cc1 | n | n | x | x | n | x
Cc1ccc(-n2nnnc2SCC(=O)NNC(=O)c2ccco2)cc1C | n | n | n | n | u | n
COCCn1c(C)cc(/C=C2\NC(=S)N(C)C2=O)c1C | n | n | 20µM | n | 16µM | x
O=C(OCCN1CCCCC1)c1ccccc1Cl | n | n | u | n | n | n
COCC(=O)Nc1ccc2nc3n(c(=O)c2c1)CCCCC3 | x | n | x | x | x | x
CCOC(=O)c1ccc(CC(=O)c2oc3cc(O)ccc3c2C)o1 | n | n | u | n | u | n
COc1ccc(C(=O)Nc2ccc(N3CCN(C)CC3)cc2)cc1[N+](=O)[O-] | n | n | x | x | u | x
COc1ccccc1Nc1nc2c(s1)CCC2 | n | n | u | n | 18µM | n
COCC(C)NC(C(=O)Nc1ccc(C)c(Cl)c1)c1ccccc1 (stereo unspecified) | n | n | n | n | u | n
CCn1c2ccccc2c2nnc(SCC(=O)NC3CCS(=O)(=O)C3)nc21 (stereo unspecified) | n | n | 32µM | n | n | n
C=CCNC(=S)NNC(=O)c1ccco1 | n | n | x | x | n | x
SMILES | IMPase Li inh | NPSR antag | HPGD inh | ALOX12 inhib | ALDH1A1 inh | IMPase inh
O=S(O)O.O=S(O)O.[Co].[NH2-].[NH2-].[NH2-].[NH2-] | n | x | n | n[11.4 µM] | n[13.5 µM] | x
CCCCCCN(C(=O)CCCCCN1C(=O)NC(c2ccc(-c3ccccc3)cc2)C(C(=O)OCc2ccccc2)=C1C)C(C(=O)NCCCC)C1CCCCC1 (stereo unspecified) | x | n | x | x | x | x
COc1ccc(/C=C(/C#N)S(=O)(=O)c2ccc(C)cc2)cc1 | n | n | 25µM | n | n | n
O=c1c(O)c(-c2ccc(O)c(O)c2)oc2c(OC[C@@H]3O[C@@H](O)[C@@H](O)[C@H](O)[C@H]3O)c(O)cc(O)c12 | n | x | u | n | u | u
CN(C)C1C(=O)C(C(N)=O)C(=O)C2(O)C(=O)C3C(=O)c4c(O)ccc(Cl)c4C(O)C3CC12 (stereo unspecified) | 10µM | x | n | n[0.00818 µM] | n | x
O=C(NC(=S)Nc1ccc2ncccc2c1)c1ccccc1 | u | n | x | x | 3.55µM | x
COc1ccccc1-n1nnnc1SCC(=O)Nc1ccccn1 | n | n | n | n | 0.63µM | n
NNC(=O)c1ccc(Cn2cc(Br)cn2)cc1 | n | n | n | n | 5.62µM | x
